Compound activity (PubChem)
tim23-1 inh = growth inhibitors of tim23-1 mutant yeast; S. cerevisiae tim23-1 growth, BacTiter-Glo luminescence, 24 h; inhibition, % at 20 µM; actives 1.3% (n = 330,000);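 active = growth inhibition of the mutant yeast at or above 50%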;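 note: temperature-sensitive mutant grown at 25 °C; plate controls were DMSO-treated mutant yeast for no effect and medium wells lacking yeast for full effect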
tim10-1 inh = growth inhibitors of tim10-1 mutant yeast | S. cerevisiae tim10-1 ts strain growth, BacTiter-Glo, 24 h | actives 2.2% (n = 330,000) | inhibition, % at 20 µM | AID 463190;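 active = inhibition of at least 40%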;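 note: mutant grown at 25 °C; 0% = DMSO wells with yeast and 100% = wells holding no yeast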
TIM10 inh = TIM10 yeast growth inhibition; S. cerevisiae TIM10 strain growth, BacTiter-Glo luminescence, 24 h; inhibition, % at 10 µM; actives 1.4% (n = 330,000); AID 463195;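 active = inhibition of 40% or more at the single tested concentration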;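 note: wild-type TIM10 isogenic control strain grown at permissive 25 °C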
PfHsp90 set2 = reduces growth (ATP signal) of yeast expressing P. falciparum Hsp90. actives 0.32% (n = 310,000). AID 504621. inhibition, % at 9.4 µM. S. cerevisiae expressing PfHsp90, BacTiter-Glo ATP, 48 h; yeast lacking PDR1 and PDR3 efflux regulators;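 active = every replicate shows inhibition above about 80%, whatever the replicate mean, limit read from the data; inconclusive = mean inhibition reaches the set limit but some replicate falls short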;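 note: 0% = DMSO neutral controls and 100% = 20 µM radicicol positive controls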
NALP3 yeast inh = NALP3 inhibition in yeast; actives 0.39% (n = 330,000); inhibition, % at 10 µM; Yeast reconstituted NLRP3/ASC/caspase-1, beta-gal luminescence, 24 h;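 active = inhibition of 50% or more; inactive = inhibition below 50%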;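 note: plate controls were induced DMSO wells for no effect and uninduced yeast grown without galactose for full effect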
* hit, by the source's call. This is a sample that favours compounds with a hit; in the whole collection about 3.7% have one here.

`CCCCCCC(=O)N(O)C1CC(=O)N(c2ccc(Cl)cc2)C1=O` (stereo not given) gave tim23-1 inh 37, tim10-1 inh 24, TIM10 inh 12, PfHsp90 set2 110* and NALP3 yeast inh 15.
COc1ccc(CNC(=O)CC2C[C@H](C(=O)N3CCOCC3)[C@@]3(CCC4CCCC4)c4[nH]c5ccccc5c4CCN3C2=O)cc1OC (stereo not given in full) was read as tim23-1 inh 10, tim10-1 inh 5, TIM10 inh 12, PfHsp90 set2 -25 and NALP3 yeast inh 21.
`O=C(C=Cc1ccccn1)c1ccccc1O` gave PfHsp90 set2 114*.
CN(C)CCNC(=O)c1c(NC(=O)c2ccccc2)sc2c1CCCC2 was read as tim23-1 inh 22, tim10-1 inh 26, TIM10 inh 8, PfHsp90 set2 13 and NALP3 yeast inh 25.
`CC(=O)Nc1ccc2c(c1)Cc1cc(N3C(=O)C=CC3=O)ccc1-2` gave PfHsp90 set2 116*.
`CC1=CC(C)(C)N(C(=O)CN2C(=O)CCC2=O)c2ccc(C)cc21` gave tim23-1 inh 23, tim10-1 inh 10, TIM10 inh -2, PfHsp90 set2 8 and NALP3 yeast inh 18.
For CC1(C)c2[nH]c3ccccc3c2C[C@H]2C(=O)N(Cc3ccccc3F)C(=O)N21 the results were tim23-1 inh 16, tim10-1 inh 33, TIM10 inh 28, PfHsp90 set2 4 and NALP3 yeast inh 17.
For C/C(=N\NC(=O)c1cccc(C)c1O)c1ccc(NC(=O)Cc2ccccc2)cc1 the results were tim23-1 inh -9, tim10-1 inh -19, TIM10 inh -20, PfHsp90 set2 13 and NALP3 yeast inh 9.
For S=C1Cc2ccccc2N1 the results were PfHsp90 set2 107*.
Screening O=C1NC(=S)S/C1=C\C=C\c1ccc([N+](=O)[O-])o1 returned PfHsp90 set2 106*.
For COc1ccc(N(CCCN2C(=O)c3cccc4cccc(c34)C2=O)C(=O)c2ccncc2)cc1 the results were tim23-1 inh 30, tim10-1 inh 25, TIM10 inh 15, PfHsp90 set2 -12 and NALP3 yeast inh 7.
`O=[N+]([O-])c1ccc(O)c(C=Nc2ccc3c(c2)OCCO3)c1` gave tim23-1 inh 39, tim10-1 inh 4, TIM10 inh 18, PfHsp90 set2 31 and NALP3 yeast inh 18.
`CCN(C(=O)COC(=O)/C=C/c1nc2ccccc2s1)c1c(N)n(Cc2ccccc2)c(=O)[nH]c1=O` gave PfHsp90 set2 -1.
O=C(CSc1nnc(-c2ccccc2)c(-c2ccccc2)n1)NC1CCS(=O)(=O)C1 (stereo not given) was read as tim23-1 inh 17, tim10-1 inh 7, TIM10 inh 1, PfHsp90 set2 -1 and NALP3 yeast inh 5.
`COc1cc(C#Cc2c(-c3cncn3C)n(C)c3ccc(-c4cc(OC)c(OC)c(OC)c4)cc23)cc(OC)c1` gave tim23-1 inh 23, tim10-1 inh 14, TIM10 inh 10, PfHsp90 set2 12 and NALP3 yeast inh 15.
For O=[N+]([O-])c1ccc(Cl)cc1NCC1CCCO1 (stereo not given) the results were tim23-1 inh 6, tim10-1 inh 1, TIM10 inh -24, PfHsp90 set2 -17 and NALP3 yeast inh 0.
`COc1ccc2c(c1)[C@H]1[C@H](CO2)[C@H](c2ccccc2)[C@]2(C)C(=O)Nc3ccc(Cl)cc3C(=O)N12` gave PfHsp90 set2 137*.
`Cc1cc(/C=c2\sc3nc4ccccc4n3c2=O)c(C)n1-c1ccc(C(=O)O)cc1` gave PfHsp90 set2 112*.
`Cc1ccc(C(C)C)c(OCc2ccc(C(=O)N/N=C/c3cccc(O)c3O)cc2)c1` gave PfHsp90 set2 122*.
`CCCCNC(=O)Nc1nnc(C(C)(C)C)s1` gave tim23-1 inh -1, tim10-1 inh 16, TIM10 inh 3, PfHsp90 set2 9 and NALP3 yeast inh 8.
For C#CCn1c2ccccc2c2nc3ccccc3nc21 the results were tim23-1 inh -16, tim10-1 inh -15, TIM10 inh 2, PfHsp90 set2 -20 and NALP3 yeast inh 4.
Cc1ccc(Cl)cc1N1CCN(C(=O)CCS(=O)(=O)c2ccc3c(c2)NC(=O)CO3)CC1 was read as tim23-1 inh 6, tim10-1 inh -6, TIM10 inh 11, PfHsp90 set2 22 and NALP3 yeast inh 3.
`O=C(Nc1nc(-c2ccccn2)cs1)c1cc2ccccc2o1` gave tim23-1 inh 20, tim10-1 inh 13, TIM10 inh 21, PfHsp90 set2 105* and NALP3 yeast inh 8.
O=C(Oc1ccc(Cl)c2cccnc12)c1cccnc1 was read as tim23-1 inh 29, tim10-1 inh 25, TIM10 inh 7, PfHsp90 set2 112* and NALP3 yeast inh 3.
`CN1C(=O)C(N=Nc2ccc([N+](=O)[O-])cc2)SC1=S` (stereo not given) gave PfHsp90 set2 114*.
For COc1ccccc1NS(=O)(=O)c1cc(C(=O)N2CC(C)CC(C)C2)ccc1C (stereo not given) the results were tim23-1 inh -107, tim10-1 inh -79, TIM10 inh -42, PfHsp90 set2 102* and NALP3 yeast inh -5.
For CC1=NN(C(=O)c2ccccc2-n2cccc2)C(O)(C(F)(F)F)C1 (stereo not given) the results were tim23-1 inh -3, tim10-1 inh 1, TIM10 inh -16, PfHsp90 set2 11 and NALP3 yeast inh 9.
`Cc1ccc(S(=O)(=O)N2CCCCC2)cc1NC(=O)c1cccs1` gave tim23-1 inh 17, tim10-1 inh 13, TIM10 inh 1, PfHsp90 set2 30 and NALP3 yeast inh 0.
Cc1cc(/C=C2\SC(=S)NC2=O)c(C)n1-c1cccc(O)c1 was read as tim23-1 inh 27, tim10-1 inh 10, TIM10 inh 1, PfHsp90 set2 94* and NALP3 yeast inh 13.
CC1=CC(=O)C=C(C)C1=NOS(=O)(=O)c1ccccc1 was read as PfHsp90 set2 106*.
Screening S=c1[nH]nc(-c2cccc(Cl)c2)n1/N=C/c1ccco1 returned tim23-1 inh 30, tim10-1 inh 29, TIM10 inh 18 and NALP3 yeast inh 15.
`CN(C)/C=C/C(=O)c1ccc2noc(-c3cccc(F)c3)c2c1` gave tim23-1 inh 19, tim10-1 inh 26, TIM10 inh -2, PfHsp90 set2 107* and NALP3 yeast inh 10.
